Bioassay records as filed in PubChem BioAssay.
BAZ2B block: qHTS Assay for Inhibitors of BAZ2B; Bromodomain adjacent to zinc finger domain protein 2B (Homo sapiens), Q9UIF8; AlphaScreen BAZ2B-H3K14Ac peptide displacement; Potency, µM (titrated, usually from 114 µM), for the others: top-dose activity change, negative = inhibition, hits mostly inhibitors; 4.4% of 360,000 active; AID 504333, 2011; further: potency means the concentration at half of the fitted maximal effect; on the % scale 0 is the no-effect control and ±100 the full control effect; nearly all actives have a fitted effect of over 60% in size
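BAZ2B 50 nM plus b-H3(5-23)K14Ac 50 nM, PBS pH 7.4/0.01% Tween-20, 30 min RT; compound added (max 110 uM), 30 min RT; streptavidin donor/Ni-chelate acceptor beads 10 ug/mL final, 20 min dark; AlphaScreen read.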
CtBP-E1A blk: qHTS Assay for Inhibitors of the CtBP/E1A Interaction | CtBP / adenovirus E1A interaction (AlphaScreen) | AlphaScreen GST-E1A/His-CtBP binding, 1536-well; active compounds read low | activity change, % (concentration not given with the values) | 0.49% of 340,000 active; in the data active means activity change below about -65%; inconclusive means mostly about -30% to -63%; further: on the % scale 0 is the no-effect control and ±100 the full control effect
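GST-E1A and His-tagged CtBP (125 nM each as 5X stock) were preincubated with pin-transferred compound for 2 h at 37 °C in the dark, then glutathione donor and nickel acceptor beads were added for 1 h before AlphaScreen reading.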
Six1-Eya2 inh: qHTS Assay for Inhibitors of the Six1/Eya2 Interaction; Homeobox protein SIX1 (Homo sapiens) + Protein phosphatase EYA2 (Homo sapiens), …; AlphaScreen GST-Six1/His-Eya2 binding, biochemical; active compounds read low; activity change, % (no concentration beside the values); 0.56% of 360,000 active; AID 651725, 2012; in the data active means activity change below about -65%; inconclusive means mostly about -30% to -63%; further: on the % scale 0 is the no-effect control and ±100 the full control effect
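Compounds are tested against tagged Six1 and Eya2 proteins bridged by glutathione donor and nickel acceptor beads; after a one-hour incubation at 37 °C without light, AlphaScreen emission is recorded.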
HP1b binding inh: HTS for Inhibitors of HP1-beta Chromodomain Interactions with Methylated Histone Tails | AID 540317, 2011 | Potency, µM (series often up to 114 µM), without a hit: top-dose activity change, negative = inhibition, usual class: inhibitors | 0.56% of 390,000 active | AlphaScreen HP1-beta / biotin-H3K9me3 peptide binding; further: potency means the concentration at half of the fitted maximal effect; nearly all actives have a fitted effect of over 70% in size
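HP1-beta protein (50 nM final) preincubated 30 min at room temperature with biotinylated H3(1-18)K9me3 peptide (50 nM) in PBS pH 7.4, 0.01% Tween-20, then compound added for 30 min. AlphaScreen streptavidin donor/nickel chelate acceptor beads (10 ug/mL final), 30 min dark, luminescence read.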
JMJD2A Tudor inh: qHTS Assay for Inhibitors of JMJD2A-Tudor Domain; Lysine-specific demethylase 4A (Homo sapiens), O75164; AID 504339, 2011; AlphaScreen JMJD2A-Tudor / H3K4me3 peptide binding; 4.4% of 390,000 active; Potency, µM (highest dose often 114 µM), for the others: at the top dose activity change, negative = inhibition, hits mostly inhibitors; further: potency means the concentration at half of the fitted maximal effect; on the % scale 0 is the no-effect control and ±100 the full control effect; nearly all actives have a fitted effect of over 50% in size
Target sequence (O75164 whole entry, looked up, the tested form may be a part): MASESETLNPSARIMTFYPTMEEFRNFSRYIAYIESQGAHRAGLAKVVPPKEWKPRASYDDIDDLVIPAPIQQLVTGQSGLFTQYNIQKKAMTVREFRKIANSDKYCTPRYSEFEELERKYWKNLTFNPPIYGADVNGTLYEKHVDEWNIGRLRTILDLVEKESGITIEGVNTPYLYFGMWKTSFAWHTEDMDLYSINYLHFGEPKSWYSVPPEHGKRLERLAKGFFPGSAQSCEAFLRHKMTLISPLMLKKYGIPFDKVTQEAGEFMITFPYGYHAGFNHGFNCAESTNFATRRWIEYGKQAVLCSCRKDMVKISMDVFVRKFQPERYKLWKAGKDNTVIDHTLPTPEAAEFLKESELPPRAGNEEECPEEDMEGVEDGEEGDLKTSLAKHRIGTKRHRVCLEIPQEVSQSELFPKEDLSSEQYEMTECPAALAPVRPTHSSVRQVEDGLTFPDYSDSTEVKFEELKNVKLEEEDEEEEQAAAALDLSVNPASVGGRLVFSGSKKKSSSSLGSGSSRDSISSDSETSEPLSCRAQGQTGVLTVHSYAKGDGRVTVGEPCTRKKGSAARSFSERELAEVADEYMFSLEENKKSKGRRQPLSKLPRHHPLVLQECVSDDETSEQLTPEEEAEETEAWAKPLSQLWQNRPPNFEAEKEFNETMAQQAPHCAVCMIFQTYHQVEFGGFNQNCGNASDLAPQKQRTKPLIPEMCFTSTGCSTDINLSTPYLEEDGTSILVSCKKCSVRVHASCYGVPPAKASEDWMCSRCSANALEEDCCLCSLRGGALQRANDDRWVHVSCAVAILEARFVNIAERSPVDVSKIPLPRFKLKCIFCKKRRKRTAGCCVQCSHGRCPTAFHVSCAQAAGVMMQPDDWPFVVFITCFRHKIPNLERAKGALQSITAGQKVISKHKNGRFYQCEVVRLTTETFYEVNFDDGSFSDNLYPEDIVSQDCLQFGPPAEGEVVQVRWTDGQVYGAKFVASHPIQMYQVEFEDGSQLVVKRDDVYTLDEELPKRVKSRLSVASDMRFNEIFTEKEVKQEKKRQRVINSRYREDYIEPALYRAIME
G9a block: qHTS Assay for Inhibitors of Histone Lysine Methyltransferase G9a | Histone-lysine N-methyltransferase EHMT2 (Homo sapiens), Q96KQ7 | G9a H3K9 monomethylation, AlphaScreen, 2 h | Potency, µM (titrated, usually from 102 µM), without a hit: top-dose activity, negative = inhibition, actives largely listed as inhibitors | 8.8% of 350,000 active; further: potency means the concentration at half of the fitted maximal effect; on the % scale 0 is the no-effect control and ±100 the full control effect; nearly all actives have a fitted effect of over 75% in size
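Methyltransferase reactions run at room temperature for 2 h (20 nM enzyme, 500 nM biotin-H3K9 peptide, 20 uM SAM) after a 15 min compound preincubation; product detected by AlphaScreen beads and anti-H3K9me1 antibody.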
The depositor's hits bear a star; ? = inconclusive; · = no result shown; [ ] = remark or other dose. This is a sample that favours compounds with a hit; in the whole collection about 10% have one here. Unless noted, the call rests on the fitted dose curve; in most records, active means well fitted inhibition curve with a large enough effect; inconclusive means small, poorly fitted or top-dose-only effect; inactive means no such curve, though single readings can be large or run the other way.

SMILES	BAZ2B block	CtBP-E1A blk	Six1-Eya2 inh	HP1b binding inh	JMJD2A Tudor inh	G9a block
COc1ccc(NCc2cc(=O)[nH]c3ccccc23)cc1	79µM*	0	10	-13%	?	?
COCCN(C(=O)COC(=O)CNC(=O)c1cccs1)c1c(N)n(Cc2ccccc2)c(=O)[nH]c1=O	-1%	-5	3	-7%	-10%	11µM*
CCC(=O)N1CCc2cc(S(=O)(=O)CCC(=O)Nc3cccc(F)c3)ccc21	9%	6	-2	36%	7%	22µM*
Cc1ccc2ccccc2c1C(O)c1ncc(-c2ccccc2)[nH]1 (stereo unspecified)	·	-4	-5	·	·	·
CC(C)(C)n1nnnc1C(c1cccc(C#N)c1)N1CCCCCC1 (stereo unspecified)	-10%	-5	4	47%	-14%	71µM*
CN(C)CCN(C(=O)c1ccc(S(=O)(=O)N2CCCC2)cc1)c1nc2ccc(Br)cc2s1	-18%	8	2	35%	-24%	71µM*
COc1ccc(CCNC(=S)Nc2cc(C)cc(C)c2)cc1	-38%	-1	-15	-11%	-28%	10%[59 µM]
CCCCN(C(=O)c1ccc2c(c1)OCO2)c1ccccc1	4%	-4	12	8%	-2%	50µM*
Cc1c(C(=O)O)cccc1-c1ccc(C=O)o1	-10%	-2	-6	5%	-31%	?
Nc1nc(-c2ccc(-c3ccccc3)cc2)cs1	-32%	-22	-19	-8%	-23%	45µM*
CC1CC(C)CN(C(=O)c2ccc3c(c2)OCCO3)C1 (stereo unspecified)	1%	2	2	38%	-2%	-5%[59 µM]
COc1ccc(C(=O)NC(=S)NNC(=O)c2c(-c3ccccc3)noc2C)cc1OC	-10%	-7	0	6%	-28%	32µM*
CCc1ccc(CN2CCCC(CCC(=O)N3CCN(c4ccccn4)CC3)C2)o1 (stereo unspecified)	-12%	·	-7	29%	-8%	18%[59 µM]
CCCCNC(=S)N=Nc1c(O)n(Cc2ccccc2)c2ccccc12	?	-25	?	?	?	32µM*
CCn1nc(CC(C)C)cc1C(=O)N1CCCC(Nc2ccc(F)cc2)C1 (stereo unspecified)	-18%	-4	1	11%	-14%	9%[0.501 µM]
Cc1oc2ccc(O)c(CN(C)Cc3ccccc3)c2c1C(=O)Nc1ccccc1	-26%	·	·	-1%	-21%	?
Cc1ccc(C(=O)N2CCN(Cc3nc4sc5c(c4c(=O)[nH]3)CCCC5)CC2)cc1	-1%	-16	0	37%	-16%	-9%[59 µM]
COc1ccc(NC2CCCN(C(=O)COc3ccc(Cl)cc3C)C2)cc1OC (stereo unspecified)	?	1	-18	-38%	?	50µM*
COc1ccc2ccccc2c1CNCc1ccc(C)cc1	?	1	0	?	22µM*	50µM*
COC(=O)c1c(-c2cccs2)csc1NC(=O)c1ccc(OC)c(OC)c1	-27%	·	·	?	-33%	2.8µM*
Cc1nnc(N2CCCC(C(=O)Nc3ccccc3C(F)(F)F)C2)c2nn(-c3ccccc3)c(C)c12 (stereo unspecified)	-28%	·	·	51%	-16%	?
COc1ccc(NS(=O)(=O)NC(=O)c2c(C)n(C)c3ccccc23)cc1	-13%[57.1 µM]	-1	-1	35%	-22%	40µM*
O=C1SC(SCc2ccccc2)=N/C1=C\c1ccco1	13µM*	-4	-21	?	56µM*	13µM*
CCc1c(C)sc(NC(=O)c2ccoc2C)c1C(N)=O	?	-9	-25	28µM*	56µM*	7.1µM*
C=CCn1c(O)c(N=NC(=S)Nc2ccccc2F)c2ccccc21	?	-12	?	?	10µM*	11µM*
SMILES	BAZ2B block	CtBP-E1A blk	Six1-Eya2 inh	HP1b binding inh	JMJD2A Tudor inh	G9a block
COc1cc(/C=C2/NC(=O)N(c3cccc(Cl)c3)C2=O)ccc1O	-22%	-5	-7	41%	-14%	-2%
N/C(=N\OC(=O)c1csnn1)c1ccc(C(F)(F)F)cc1	-1%	5	-1	-20%	-5%	18µM*
COc1ccc(CCNC(=O)COC(=O)c2cc(Cl)nc(Cl)c2)cc1	·	·	2	33%	1%	·
CCCCOC(=O)c1ccc(NC(=O)/C=C/c2cccs2)cc1	-1%	26	7	46%	6%	-15%[59 µM]
Cc1cc(NCCCn2ccnc2)n2ncc(-c3ccc(Cl)cc3)c2n1	?	-26	-12	-2%	?	37%[59 µM]
CN(C(=O)COC(=O)c1ccc(Cl)c(N)c1)c1ccccc1	-20%	4	11	-18%	-17%	-2%
CCSc1nnc(NC(=O)c2cccnc2Cl)s1	-12%	-7	2	39%	8%[57.1 µM]	-31%[59 µM]
CC(C)[C@H](NC(=O)c1c(F)cccc1F)C(=O)OCC(=O)NNC(=O)c1ccccc1	·	8	-10	·	·	·
c1ccc(OCCCCN2CCCCC2)cc1	3%	9	-12	15%	-11%	7%[59 µM]
Cc1ccccc1C(=O)Nc1ccc(S(=O)(=O)N2CCOCC2)cc1	3%	8	1	25%	-4%	2%
O=C1SC(c2ccccc2)=C/C1=C\N1CCCCC1	50µM*	-16	-15	?	50µM*	3%[0.0925 µM]
CCCNC(=O)C1(C)CCCN(C(=O)c2cccc(C#N)c2)C1 (stereo unspecified)	·	9	3	·	·	·
CS(=O)(=O)N1CCc2cc(-c3csc(NC(=O)C(c4ccccc4)c4ccccc4)n3)ccc21	-11%	-1	-6	-11%	-24%	?
O=C(O)CC/C(=N\Nc1ccc([N+](=O)[O-])cc1S(=O)(=O)N1CCOCC1)c1cccs1	-11%	0	-9	39%	-1%	35µM*
FC(F)(F)c1ccc(/C=N/n2c(COc3ccccc3)n[nH]c2=S)cc1	?	-22	-6	-16%	?	-5%[2.33 µM]
CCN(CC)c1ccc(NC(=O)CN2CCN(CC(=O)Nc3ccc(OC)cc3)CC2)cc1	-26%	·	-3	12%	-21%	11µM*
C[C@@H](O)[C@@H]1C(=O)N2C(C(=O)O)=C([C@H]3CCCO3)S[C@H]12	·	·	·	·	·	1%[12.7 µM]
C/C(=C\c1ccccc1)CN1CCN(C)CC1	?	·	3	?	-100%	13µM*
O=C(CN1CCN(S(=O)(=O)c2ccc(F)c(Cl)c2)CC1)N1CCNC1=O	-6%	0	2	21%	40µM*	0%[59 µM]
